An excerpt weighted towards active compounds, which were near 2.8% of everything screened.
Pol eta inh-1 – inhibitors of human DNA polymerase eta; recombinant Pol eta, fluorescent DNA replication assay; Potency, µM (highest dose often 114 µM), actives largely listed as inhibitors; 390,000 compounds, 1.2% hits; AID 588591
Target sequence (Q9Y253 whole entry, looked up): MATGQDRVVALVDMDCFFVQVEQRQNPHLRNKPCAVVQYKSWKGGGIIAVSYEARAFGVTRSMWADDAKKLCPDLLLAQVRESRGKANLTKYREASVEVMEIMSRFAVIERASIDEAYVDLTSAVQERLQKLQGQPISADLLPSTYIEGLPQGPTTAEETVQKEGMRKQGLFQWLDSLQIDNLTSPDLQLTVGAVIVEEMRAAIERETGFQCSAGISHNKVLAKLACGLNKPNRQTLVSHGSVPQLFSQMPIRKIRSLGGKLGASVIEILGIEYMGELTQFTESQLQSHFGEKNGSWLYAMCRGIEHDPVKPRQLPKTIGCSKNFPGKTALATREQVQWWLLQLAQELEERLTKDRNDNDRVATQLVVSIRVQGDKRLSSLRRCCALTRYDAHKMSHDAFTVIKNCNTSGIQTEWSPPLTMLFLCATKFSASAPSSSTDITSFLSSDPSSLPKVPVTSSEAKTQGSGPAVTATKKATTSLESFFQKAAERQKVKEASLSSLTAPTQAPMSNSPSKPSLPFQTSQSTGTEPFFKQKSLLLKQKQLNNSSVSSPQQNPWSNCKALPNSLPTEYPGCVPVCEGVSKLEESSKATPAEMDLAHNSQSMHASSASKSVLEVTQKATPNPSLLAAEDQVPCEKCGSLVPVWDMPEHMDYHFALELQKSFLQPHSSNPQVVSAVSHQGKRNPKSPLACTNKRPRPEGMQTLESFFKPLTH
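Pol eta at 10 nM preincubated with compounds 15 min at room temperature; reaction started with fluorescent substrate (50 nM final) and read kinetically at 0 and 10 min.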
Pol kappa inh-1 – inhibitors of human DNA polymerase kappa; purified Pol kappa, fluorescent DNA synthesis assay, 10 min; AID 588579; Potency, µM (doses to about 107 µM), hits mostly inhibitors; 400,000 compounds, 0.53% hits; Q9UBT6
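10 nM Pol kappa preincubated 15 min at room temperature with compounds, then reaction started with substrate at 50 nM final. Fluorescence read kinetically at 0 and 10 min; buffer-only wells served as negative control.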
PI5P4Ka inh – blocks human PI5P4K alpha kinase activity | PI5P4Kalpha enzyme, ADP-Glo luminescence, 60 min; active compounds read low | max response, % | 330,000 compounds, 1.2% hits | AID 652105 | P48426; active = max response of -50% or lower; inconclusive = between -30% and -50%; inactive = -30% or higher; note: value at the top dose of about 77 µM
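Controls without substrate or without enzyme flank wells where PI5P4Kalpha converts substrate using 5 microM ATP (final). Incubation lasts 60 minutes at room temperature; ADP formed is read by ADP-Glo luminescence.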
PI4K2A block – blocks human PI4K2A kinase activity | Q9BTU6 | purified PI4K2A, ADP-Glo luminescence, 1 h; active compounds read low | activity change, negative = inhibition, % at 76.9 µM | 420,000 compounds, 0.13% hits | AID 1346378; in the data active = activity change below about -50%; inconclusive = mostly about -30% to -49%
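Compounds are screened against recombinant PI4K2A using PI as substrate and ATP, the latter dispensed at 300 microM. Reactions run one hour at ambient temperature before ADP-Glo detection; full inhibition defined by wells lacking enzyme.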
POLI inh – DNA polymerase iota (human) inhibition | 390,000 compounds, 1% hits | Pol iota fluorescent replication assay, 10 min | AID 588590 | Q9UNA4 | Potency, µM (highest dose often 115 µM), most hits filed as inhibitors
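Pol iota at 10 nM preincubated 15 min with compounds at room temperature; reaction started with fluorescent substrate, 50 nM final. Fluorescence read kinetically at 0 and 10 min; buffer-only wells as negative control.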
POLB inh – blocks human DNA polymerase beta activity | 340,000 compounds, 1.3% hits | Pol beta primer extension/strand displacement, fluorescence kinetic | Potency, µM (titrated, usually from 114 µM), hits mostly inhibitors | P06746
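Preincubation: enzyme (10 nM) with compound, 15 min, RT. Reaction: substrate added to 50 nM final. Reads: 0 and 10 min. Analysis: normalized, Hill fit.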
PGK validate – blocks T. brucei phosphoglycerate kinase; AID 686980; TbPGK coupled GAPDH assay, Kinase-Glo luminescence; 500 compounds, 79% hits; shares compounds with Pol kappa inh-1; Potency, µM (series often up to 57.5 µM), most hits filed as inhibitors; note: nearly all actives have a fitted effect of over 65% in size
Pol iota confirm – Confirm cherry-picked inhibitors of human polymerase iota. shares compounds with Pol kappa inh-1. Pol iota primer extension, TAMRA/BHQ fluorescence. Potency, µM, usual class: inhibitors. 1,500 compounds, 77% hits. AID 720496
GALK inh confirm – confirmation of human galactokinase (GALK) inhibitors | shares compounds with Pol eta inh-1 | purified GALK, Kinase-Glo ATP depletion luminescence | Potency, µM (series often up to 115 µM), hits mostly inhibitors | 150 compounds, 70% hits | AID 2015
GALK redox cs – generates H2O2 by redox cycling, flagging GALK artifacts. shares compounds with Pol eta inh-1. Phenol red-HRP H2O2 redox cycling, absorbance 600 nm. Potency, µM (highest dose often 115 µM), actives largely listed as inhibitors. 150 compounds, 40% hits
HEK293 viability – counter-screen for GALK inhibitors: HEK293 cell cytotoxicity | shares compounds with Pol eta inh-1 | HEK-293 viability, ATP luminescence (CellTiter-Glo), 24/48 h | Potency, µM (series often up to 46.1 µM), most hits filed as inhibitors | 170 compounds, 10% hits
Pol kappa inh-2 – Pol kappa (human) inhibition, cherry-pick confirmation; purified Pol-kappa, fluorescent strand-displacement substrate; 920 compounds, 76% hits; shares compounds with Pol eta inh-1; Potency, µM, actives largely listed as inhibitors; AID 720501
Pol eta inh-2 – Pol eta (human) inhibition, cherry-pick confirmation. Pol eta primer extension, TAMRA/BHQ fluorescence, 10 min. 2,600 compounds, 64% hits. AID 720502. shares compounds with Pol eta inh-1. Potency, µM, most hits filed as inhibitors
Each line names hits and unclear results; the compound was inactive in the other large screens (follow-up assays come after a bar, where shown). Unless noted, calls come from the whole dose curve; as a rule, active = well fitted curve in the direction sought with a large enough effect; inconclusive = small, poorly fitted or top-dose-only effect, or another doubt; inactive = no such curve, though single readings can be large; an effect the other way counts as inactive or inconclusive.

Cc1cc(N2CCN(C(=O)Oc3ccc(-c4ccccc4)cc3)CC2)c2ccccc2n1	none (no result: Pol eta inh-1, Pol kappa inh-1, PI5P4Ka inh, POLI inh, POLB inh)
CCCC1N=C2c3ccccc3N=C(SCC(=O)NCCc3ccc(Cl)cc3)N2C1=O (stereo not drawn)	none (no result: PI5P4Ka inh)
CC(C(=O)O)N1C(=O)/C(=C/C=C/c2ccco2)SC1=S (stereo not drawn)	Pol eta inh-1 0.79µM, Pol kappa inh-1 1.3µM, PI5P4Ka inh -101, PI4K2A block inconclusive, POLI inh 0.79µM, POLB inh 1.3µM | PGK validate 2.9µM | Pol iota confirm 1.9 | Pol eta inh-2 1.3
O=C1NN(c2ccccc2)C(=O)/C1=C/c1ccc(Sc2ccc(Cl)cc2)o1	Pol kappa inh-1 50µM, PI5P4Ka inh inconclusive, POLI inh 7.9µM, POLB inh inconclusive (no result: Pol eta inh-1) | Pol iota confirm inconclusive | Pol eta inh-2 30
O=C(O)c1cc(O)c2c(c1)[C@@H]([C@H]1c3cc(C(=O)O)cc(O)c3C(=O)c3c(O[C@@H]4O[C@H](CO)[C@@H](O)[C@H](O)[C@H]4O)cccc31)c1cccc(OC3O[C@H](CO)[C@@H](O)[C@H](O)[C@H]3O)c1C2=O (stereo partly drawn)	PI5P4Ka inh -88.8 (no result: POLB inh) | PGK validate 2.59µM | Pol iota confirm 2.99 | Pol kappa inh-2 2.67 | Pol eta inh-2 6.01
CCOc1ccc(S(=O)(=O)Nc2cc3c(C(=O)OC)c(COC)oc3c3ccccc23)cc1	POLB inh inconclusive (no result: PI5P4Ka inh)
CN(C)c1ccc(/C=C/c2ccnc3c(Cl)ccc(Cl)c23)cc1	POLI inh inconclusive (no result: Pol eta inh-1, PI5P4Ka inh, PI4K2A block, POLB inh)
Cc1cc2oc(C(=O)NCCc3ccc(S(N)(=O)=O)cc3)cc(=O)c2cc1C	none
N#C/C(=C(/O)COc1ccc(Cl)cc1)c1nc2ccccc2s1	none | GALK inh confirm inconclusive | GALK redox cs inactive | HEK293 viability inactive
C/[N+]([O-])=C\c1coc2ccccc2c1=O	none
Cc1ccc2c(c1)C/C(=C/c1ccc(N(C)C)cc1)C2=O	none (no result: Pol eta inh-1, PI5P4Ka inh, PI4K2A block, POLB inh)
COCCCNC(=O)/C(C#N)=C/c1ccc(OCC(=O)O)c(OC)c1	Pol eta inh-1 2.5µM, Pol kappa inh-1 22µM, PI5P4Ka inh inconclusive, POLI inh 10µM, POLB inh 3.5µM | Pol iota confirm 19 | Pol eta inh-2 27
CCCCNC(=O)c1cccc(-n2cnc3cccnc32)c1C	none (no result: PI5P4Ka inh)
O=C(Nc1cc([N+](=O)[O-])ccc1O)c1cccc(C(=O)Nc2cc([N+](=O)[O-])ccc2O)c1	Pol eta inh-1 inconclusive | Pol eta inh-2 inconclusive
Cc1ccc(C)c(CN2CCCN(Cc3ccccc3C)S2(=O)=O)c1	none (no result: PI5P4Ka inh)
COc1ccc(CNc2ncnc3ccc(-c4ccc(C(=O)N(C)C)cc4)cc23)c(OC)c1	none (no result: Pol eta inh-1, PI5P4Ka inh, PI4K2A block, POLI inh, POLB inh)
COc1cc(/C=C2/C(=N)N3C(=NC2=O)SN=C3S(C)(=O)=O)ccc1OS(=O)(=O)c1ccc(C)cc1	Pol eta inh-1 79µM, PI5P4Ka inh -79, POLI inh inconclusive, POLB inh inconclusive | Pol iota confirm inconclusive | Pol eta inh-2 30
CSc1nsc(/C=C/Nc2ccc(C(=O)O)cc2)c1C#N	Pol eta inh-1 28µM, POLB inh 32µM | Pol iota confirm 75 | Pol eta inh-2 43
O=c1cc(Br)c(O)c(Br)cc1Br	Pol eta inh-1 18µM, Pol kappa inh-1 50µM, PI5P4Ka inh inconclusive, POLI inh 4.5µM (no result: POLB inh) | Pol iota confirm inconclusive | Pol eta inh-2 60
COc1ccc(/C=N/Nc2ncc(Br)cn2)c(OC)c1	Pol eta inh-1 28µM, PI5P4Ka inh inconclusive, POLB inh 4.5µM | Pol iota confirm 42 | Pol kappa inh-2 15
O=C1OC(c2ccc3c(c2)OCO3)=N/C1=C\c1ccc(C(=O)O)cc1	Pol eta inh-1 10µM, Pol kappa inh-1 inconclusive, POLI inh inconclusive, POLB inh inconclusive | Pol iota confirm inconclusive | Pol eta inh-2 8.49
CCOc1ccc(S(=O)(=O)Nc2cc(SCC(=O)O)c(O)c3ccccc23)cc1	Pol eta inh-1 45µM, PI5P4Ka inh inconclusive, PI4K2A block inconclusive, POLI inh 10µM, POLB inh inconclusive | Pol iota confirm inconclusive | Pol eta inh-2 inconclusive
O=c1c2cc(O)c(O)cc2oc2cc(O)c(C3OC(CO)C(O)C(O)C3O)c(O)c12 (stereo not drawn)	Pol eta inh-1 8.9µM, Pol kappa inh-1 4µM, POLI inh inconclusive (no result: POLB inh) | Pol iota confirm 15 | Pol kappa inh-2 7.5 | Pol eta inh-2 19
Nc1cccc2cc(S(=O)(=O)O)ccc12	Pol eta inh-1 4µM, Pol kappa inh-1 10µM, PI5P4Ka inh inconclusive, POLI inh 4µM (no result: POLB inh) | Pol iota confirm 75 | Pol kappa inh-2 19 | Pol eta inh-2 27
NS(=O)(=O)c1ccc(N=Nc2ccc(=O)[nH]c2O)cc1	Pol eta inh-1 10µM, Pol kappa inh-1 inconclusive, PI5P4Ka inh -80, POLI inh inconclusive, POLB inh 6.3µM | PGK validate 5.2µM | Pol iota confirm 38 | Pol kappa inh-2 15 | Pol eta inh-2 inconclusive
CCCCCCCCCCCCCCCCOC(=O)N1CCN(/[N+]([O-])=N/Oc2ccc([N+](=O)[O-])cc2[N+](C)=O)CC1	POLI inh inconclusive (no result: Pol eta inh-1, PI5P4Ka inh, PI4K2A block, POLB inh)
O=C(N/N=C/c1cc(Br)c(Br)o1)c1ccc2c(c1)OCCO2	Pol eta inh-1 13µM, Pol kappa inh-1 inconclusive, PI5P4Ka inh -57, POLI inh inconclusive, POLB inh 8.9µM | Pol iota confirm inconclusive | Pol eta inh-2 30

Screening data (PubChem BioAssay)
